The values that follow come from PubChem BioAssay (NCI).

Among the test systems are NCI-H23 lung; NCI-H226 lung; NCI-H322M lung; HOP-62 NSCLC; NCI-H460 lung; HOP-92 NSCLC; NCI-H522 lung; A549/ATCC NSCLC; 786-0 renal; COLO 205 colon; DU-145 prostate; K-562 leukemia; MALME-3M melanoma; MDA-MB-231 breast; RXF 393 renal; SF-268 CNS; SF-295 CNS; SF-539 CNS; UACC-257 melanoma; M14 melanoma.
Holding throughout (assay): NCI-60 one-dose screen, 48 h (100 = growth as untreated, 0 = no growth, -100 = all killed)
Common to all, as to settings: 10 µM unless noted

This is part of a sample that, as a whole, favours compounds with a hit. Of some 83,000 tested, about 20% had one in any assay.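 Results are percent growth after 48 hours of single-concentration exposure. 100 means growth as in untreated cells, lower positive values show inhibition; negative values down to -100 show cell death.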 Values without a mark were called inactive. Active and inactive are the calls of the source. The calls were made as follows: active = growth percent below 10; inactive = the rest.

For the compound `O=C(/C=C/C12c3ccccc3C(c3ccccc31)C1C(=O)NC(=O)C12)c1cccs1` (stereo not given), the growth was 37.4% in the assay with NCI-H23 lung; 73.4% with NCI-H226 lung; 31.9% in the assay on NCI-H322M lung; 41.3% with HOP-62 NSCLC; 17.3% with NCI-H460 lung; 37.1% in the assay on HOP-92 NSCLC. For the same compound, the growth with NCI-H522 lung was 28%; with A549/ATCC NSCLC it was 43.5%; in the assay on 786-0 renal, 43.4%; in the assay with COLO 205 colon, 44%; in the assay on DU-145 prostate, 13.5%; with K-562 leukemia, 16.8%. Besides, the growth was 75.6% in the assay with MALME-3M melanoma; 51.6% in the assay on MDA-MB-231 breast; 28.1% in the assay with RXF 393 renal; 32.9% with SF-268 CNS; 52.5% in the assay on SF-295 CNS; 53.9% in the assay with SF-539 CNS. For the same compound, the values for the growth with UACC-257 melanoma and in the assay on M14 melanoma were 45.7% and 48.2%, respectively.

With `Cc1nc2sc(C(=O)Nc3ccccc3)c(N)c2cc1C(O)c1ccccc1` (stereo not given), the growth with NCI-H23 lung was 33.5%; in the assay on NCI-H226 lung it was 64%; in the assay on NCI-H322M lung, 56.3%; in the assay on HOP-62 NSCLC, 39.6%; with NCI-H460 lung, 4.01% (active); in the assay with HOP-92 NSCLC, 63.7%. Besides, the growth is 12.8% in the assay with NCI-H522 lung; 24.4% in the assay with A549/ATCC NSCLC; 40.8% in the assay with 786-0 renal; -8.82% (active) with COLO 205 colon; 18.1% with DU-145 prostate; 7.04% (active) with K-562 leukemia. For the same compound, the growth in the assay with MALME-3M melanoma is 60.8%; with MDA-MB-231 breast, 16.7%; in the assay on RXF 393 renal it was 40%; in the assay with SF-268 CNS, 47.9%; with SF-295 CNS it was 4.69% (active); with SF-539 CNS it was -5.44% (active). The growth in the assay with UACC-257 melanoma is 72.5%; in the assay with M14 melanoma it was 20.3%.

As to `COc1cc(-c2c(-c3ccccc3)c[nH]c2C(=O)NCCCO)c(OC)c2c1OCO2`, the growth in the assay with NCI-H23 lung is 96.3%; with NCI-H226 lung it was 95%; with NCI-H322M lung, 95.9%; in the assay on HOP-62 NSCLC, 98.2%; with NCI-H460 lung it was 110%; in the assay with HOP-92 NSCLC it was 97%. The growth with NCI-H522 lung is 93.9%; in the assay on A549/ATCC NSCLC, 103%; in the assay on 786-0 renal, 102%; with COLO 205 colon it was 114%; with DU-145 prostate, 111%; in the assay on K-562 leukemia, 86.5%. For the same compound, the growth in the assay on MALME-3M melanoma is 108%; with MDA-MB-231 breast, 88.8%; with RXF 393 renal, 93.5%; in the assay on SF-268 CNS it was 99.4%; in the assay on SF-295 CNS, 101%; with SF-539 CNS, 104%. Besides, the growth in the assay with UACC-257 melanoma is 106%; in the assay on M14 melanoma, 105%.

For `COc1ccc(/C=N\NC(=O)c2ccc3nc(-c4ccc(Cl)cc4)[nH]c3c2)cc1`, the growth with NCI-H23 lung was 41.6%; in the assay on NCI-H226 lung, 73.8%; in the assay with NCI-H322M lung it was 55.9%; in the assay on HOP-62 NSCLC, 30.3%; in the assay on NCI-H460 lung, 5.91% (active); in the assay on HOP-92 NSCLC, 36%. For the same compound, the growth is 82.6% in the assay on NCI-H522 lung; 12% in the assay on A549/ATCC NSCLC; 3.15% (active) with 786-0 renal; 22.9% in the assay on COLO 205 colon; 79.3% with DU-145 prostate; 31.9% with K-562 leukemia. Moreover, the growth in the assay with MALME-3M melanoma was 6.53% (active); in the assay on MDA-MB-231 breast, 39.8%; in the assay with RXF 393 renal it was 43.8%; in the assay with SF-268 CNS, 19.9%; in the assay on SF-295 CNS, -38.9% (active); with SF-539 CNS it was 42.6%. Also, the growth in the assay with UACC-257 melanoma is 54.4%; with M14 melanoma, 26.2%.

In the case of `O=C1C(Nc2ccc(Br)cc2)=C(I)C(=O)c2ncccc21`, the growth was 10.6% with NCI-H23 lung; 87.3% in the assay on NCI-H226 lung; 84.4% in the assay with NCI-H322M lung; 42.1% in the assay on HOP-62 NSCLC; 23.3% with NCI-H460 lung; -82.6% (active) with HOP-92 NSCLC. Also, the growth in the assay on NCI-H522 lung is -46.2% (active); in the assay on A549/ATCC NSCLC, 46.8%; in the assay on 786-0 renal it was 44.4%; in the assay on COLO 205 colon, 23.5%; with DU-145 prostate, 20.5%; in the assay with K-562 leukemia, 5.98% (active). Further, the growth in the assay on MALME-3M melanoma is -6.23% (active); in the assay with MDA-MB-231 breast it was 6.88% (active); with RXF 393 renal, 45.8%; in the assay on SF-268 CNS, 46.2%; in the assay on SF-295 CNS, 86.6%; in the assay with SF-539 CNS it was 15.3%. Also, the growth in the assay with UACC-257 melanoma was 49.3%; in the assay with M14 melanoma, 10.4%.

On to `C#CCOc1ccc(C2=NN(C)C3N=C(Cl)c4ncn(C)c4N23)cc1OCC#C` (stereo not given), for which the growth is 89.7% in the assay with NCI-H23 lung; 83.4% in the assay on NCI-H226 lung; 90.2% in the assay on NCI-H322M lung; 95.5% in the assay with HOP-62 NSCLC; 105% with NCI-H460 lung; 79.8% with HOP-92 NSCLC. Besides, the growth was 87.3% in the assay on NCI-H522 lung; 104% with A549/ATCC NSCLC; 105% in the assay on 786-0 renal; 102% in the assay with COLO 205 colon; 104% in the assay on DU-145 prostate; 93.5% in the assay with K-562 leukemia. The growth is 112% in the assay with MALME-3M melanoma; 95.9% in the assay with MDA-MB-231 breast; 82.7% in the assay with RXF 393 renal; 105% in the assay with SF-268 CNS; 94.3% in the assay with SF-295 CNS; 90% in the assay with SF-539 CNS. The values for the growth in the assay on UACC-257 melanoma and in the assay with M14 melanoma were 97.2% and 104%, respectively.

For the compound `CC(=O)OCCOc1cc(Cl)c(Cl)cc1Cl`, the growth with NCI-H23 lung is 97.4%; in the assay on NCI-H226 lung, 101%; with NCI-H322M lung it was 112%; in the assay on HOP-62 NSCLC it was 103%; with NCI-H460 lung, 109%; in the assay with HOP-92 NSCLC, 82.3%. Also, the growth is 86.6% in the assay on NCI-H522 lung; 90.8% with A549/ATCC NSCLC; 100% in the assay with 786-0 renal; 121% in the assay with COLO 205 colon; 105% with DU-145 prostate; 102% in the assay with K-562 leukemia. The growth in the assay with MALME-3M melanoma is 114%; with MDA-MB-231 breast, 94.3%; in the assay on RXF 393 renal it was 102%; with SF-268 CNS, 99.4%; with SF-295 CNS, 95%; in the assay with SF-539 CNS, 107%. For the same compound, the growth in the assay on UACC-257 melanoma was 102%; with M14 melanoma, 103%.
